Screens: PubChem, National Center for Advancing Translational Sciences (NCATS)
KDM5B inhibitor – Primary screen for KDM5B Histone Demethylases FDH-coupled qHTS. KDM5B demethylase, FDH-coupled NADH fluorescence (FDH is formaldehyde dehydrogenase). Potency, µM (highest dose often 57.7 µM), usual class: inhibitors. 220,000 compounds, 2.6% hits. AID 1347165, 2019; active means well fitted inhibition curve with a large enough effect; further: 0% is about no effect; nearly all actives have a fitted effect of over 70% in size
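Measured: NADH fluorescence change, 30 min, RT. System: KDM5BΔAP 200 nM final, H3K4me3 peptide, α-KG, Fe(II), ascorbate, NAD⁺ plus FDH, pH 7.5 HEPES. Compounds: titrated, 10 min pre-incubation with enzyme.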
* marks the source's active call; other numbers are inactive results. The entries come from a sample that favours hits as a whole. Potency means the concentration at half of the fitted maximal effect.

For CSc1ccc(NC(=O)c2cc(-c3ccc[nH]3)n[nH]2)cc1 the results were KDM5B inhibitor inactive.
For Cc1ccc(-c2noc(CCC(=O)Nc3cccc(S(=O)(=O)NC4=NCCC4)c3)n2)cc1 the results were KDM5B inhibitor inactive.
Screening c1ccc(Nc2cc3c(cn2)NCCN(Cc2ccccn2)C3)cc1 returned KDM5B inhibitor 35.5µM*.
`CCC(C)C(=O)OC(C(=O)NC(N)=O)C(C)C` (stereo not given) gave KDM5B inhibitor inactive.
For C[C@]1(CO)[C@H]2Cc3sc(NC(=O)c4ccc(F)cc4)nc3[C@@H](CC(=O)NC3CC3)[C@]2(C)CC[C@H]1O the results were KDM5B inhibitor inactive.
For Brc1ccc(-c2ccnc3ncnn23)s1 the results were KDM5B inhibitor inactive.
`Cc1nn(Cc2ccccc2)c(C)c1NC(=O)COCc1cc(-c2ccco2)on1` gave KDM5B inhibitor inactive.
Screening COC1C(=O)N(c2cccc(F)c2)C12CCN(C(=O)C1CCOCC1)CC2 (stereo not given) returned KDM5B inhibitor inactive.
For CC(=O)Nc1ccccc1-c1nccc2c(=O)cc(N(C)c3ccccc3)oc12 the results were KDM5B inhibitor inactive.
`O=C(O)c1ccc(CN2C[C@@H]3OCC(=O)N(Cc4cccnc4)[C@@H]3C2)cc1` gave KDM5B inhibitor inactive.
Screening O=C(O)c1cccc(CSc2cc(Cl)ccc2Cl)c1 returned KDM5B inhibitor inactive.
COC(=O)C1(C(=O)OC)CC(C(=O)OC)(C(=O)OC)C(C(=O)OC)(C(=O)OC)C1 was read as KDM5B inhibitor inactive.
Screening O=C(c1cccc(C(F)(F)F)c1)N1CCCCCCC1 returned KDM5B inhibitor inactive.
`CCOc1ccc(NC(=O)COc2ccc(C(C)C)cc2)c2cccnc12` gave KDM5B inhibitor inactive.
Cn1ccc2c(C(=O)NCc3cccnc3)nc(-c3ccccc3)cc21 was read as KDM5B inhibitor 31.6µM*.
Screening CC(NC(=O)/C(=C\c1ccc(Br)cc1)NC(=O)c1ccc(Br)o1)C(=O)O (stereo not given) returned KDM5B inhibitor inactive.
Screening O=C(NCC(F)(F)F)c1ccc2c(c1)C1(CCN(CC3CC3)C1)CN2Cc1ccccc1 (stereo not given) returned KDM5B inhibitor 20µM*.
For Cc1ccc(NC(=O)c2ccc(Cn3ccn4nc5c(c4c3=O)CCCC5)cc2)cc1C the results were KDM5B inhibitor 25.1µM*.
Screening O=C1NCc2ccccc2CC12CCCN(Cc1cccc(Cl)c1)C2 (stereo not given) returned KDM5B inhibitor inactive.
For O=C(CCc1nc2ccc(Cl)cc2[nH]1)N1CCCC(Cc2nc(C3CCOCC3)no2)C1 (stereo not given) the results were KDM5B inhibitor inactive.
`COc1ccc(Cl)cc1-c1cc2c(cn1)CN(Cc1cccnc1)CCN2` gave KDM5B inhibitor 31.6µM*.
O=c1c2nc(N3CCC(c4ccccc4)CC3)ccc2ncn1C1CC1 was read as KDM5B inhibitor 35.5µM*.
Screening C=CCN(C)C(=O)[C@@H](C)C1CC[C@@]2(C)Cc3sc(NC(=O)CN(C)C)nc3[C@@H](C)[C@@H]2[C@H]1O (stereo not given in full) returned KDM5B inhibitor inactive.
`CCn1c(C2CCN(S(=O)(=O)c3cccc(Br)c3)CC2)nn(C)c1=O` gave KDM5B inhibitor inactive.
Screening Cc1nc(CNC(=O)c2ccccc2C)cs1 returned KDM5B inhibitor inactive.
`O=C(NC1CCCCC1)N1C[C@@H]2C[C@H](C1)c1c(NS(=O)(=O)c3cccc(F)c3)ccc(=O)n1C2` gave KDM5B inhibitor inactive.
`O=C(NCc1cccnc1)c1nc(-c2ccc(Br)o2)no1` gave KDM5B inhibitor inactive.
`COc1ccc(-c2nn(C)c(-c3ccc(OC)cc3)c2-c2nc3ccccc3n2C)cc1` gave KDM5B inhibitor inactive.
`O=C(O)C(c1c[nH]c2cc(Cl)ccc12)N1CCN(Cc2cccs2)CC1` (stereo not given) gave KDM5B inhibitor inactive.
`O=C1CCC(CNC(=O)c2nc(-c3ccccc3)cc3[nH]ccc23)N1` (stereo not given) gave KDM5B inhibitor 31.6µM*.
`O=C(Nc1cccc(Cl)c1)C1CCCN1c1nc2ncccc2o1` (stereo not given) gave KDM5B inhibitor inactive.
`O=C(O)c1ccc(CN2C[C@@H](F)[C@@H](OCc3nc4ncccc4[nH]3)C2)cc1` gave KDM5B inhibitor inactive.
Screening CCN(CC)c1ccc(NS(=O)(=O)c2cc(C)cc(C)c2)cc1C(=O)O returned KDM5B inhibitor inactive.
Cn1c(=O)n(Cc2nc(-c3ccccc3)no2)c(=O)c2ccccc21 was read as KDM5B inhibitor inactive.
Screening COc1ccc(Nc2nccc3c(=O)cc(-c4cn[nH]c4)oc23)cc1OC returned KDM5B inhibitor inactive.
`CSc1ccc(C(C)NC(=O)c2cccc(C)c2)cc1` (stereo not given) gave KDM5B inhibitor inactive.
COC[C@@H]1CN(Cc2c(F)cccc2F)C[C@H]1C(=O)NC1CC1 was read as KDM5B inhibitor inactive.
For COc1ccc(-c2nc(NC(C)c3ccccc3)c3ccccc3n2)cc1 (stereo not given) the results were KDM5B inhibitor inactive.
`COCCn1c(-n2nc(C)cc2C)nc2c1c(=O)n(CCc1ccccc1)c(=O)n2C` gave KDM5B inhibitor inactive.
`COc1ccc(C)cc1NC(=O)/C=C/c1nc2ccccc2o1` gave KDM5B inhibitor inactive.
For Cc1ccc2nc([C@H]3CCN(C(=O)c4ccccc4)C3)[nH]c2c1 the results were KDM5B inhibitor inactive.
CC(=O)N1CCN(C(C(=O)O)c2c[nH]c3ccc(NC(=O)C(C)C)cc23)CC1 (stereo not given) was read as KDM5B inhibitor inactive.
For O=C(c1ccccn1)N1CCC(N2CCCC2=O)CC1 the results were KDM5B inhibitor inactive.
For COc1ccc(C(=O)NCc2nnc(SCC(=O)Nc3ccc(C)cc3)n2-c2ccccc2)cc1 the results were KDM5B inhibitor inactive.
`CCOCCn1c(SCc2ccccc2Cl)nc2c1c(=O)[nH]c(=O)n2C` gave KDM5B inhibitor inactive.
For O=C1CO[C@H]2CN(Cc3ccncc3)C[C@H]2N1Cc1ccc(F)cc1 the results were KDM5B inhibitor 35.5µM*.
Screening CC(C)c1noc(CCC(=O)Nc2ccccn2)n1 returned KDM5B inhibitor inactive.
Screening CC(C)c1ccc2c(c1)-c1ccccc1S(=O)(=O)N2CC(=O)NCc1ccncc1 returned KDM5B inhibitor inactive.
Screening CCCn1c(=O)[nH]c(=O)c2c1nc(CN1CCc3ccccc3C1)n2CCOC returned KDM5B inhibitor inactive.
Screening O=C(CC1CCCC1)NCCCCNC(=O)CC1CCCC1 returned KDM5B inhibitor inactive.
`COc1ccc(-c2nnc3ccc(N4CCCC4)nn23)nc1` gave KDM5B inhibitor inactive.
For O=C(CC1CCOCC1)NCc1ccc(N2CCOCC2)cc1 the results were KDM5B inhibitor inactive.
Screening C1=C(CCNc2ncncc2-c2nc(-c3ccccc3)no2)CCCC1 returned KDM5B inhibitor 28.2µM*.
Cc1ncoc1C(=O)N1CCC(c2noc(-c3ccccc3)n2)C1 (stereo not given) was read as KDM5B inhibitor inactive.
Screening CCCC(=O)N1Cc2ccccc2CC2(CCN(C)CC2)C1 returned KDM5B inhibitor inactive.
For CC(C)NC(=O)c1nc(-c2ccc(Cl)cc2Cl)c2ccccn12 the results were KDM5B inhibitor 79.4µM*.
For CCNC(=O)N1CCCC1c1noc(COc2ccc(F)cc2)n1 (stereo not given) the results were KDM5B inhibitor inactive.
`O=C(COc1ccccc1)Nc1cccn2nc(C3CCC3)nc12` gave KDM5B inhibitor inactive.
Screening CN(C)Cc1cn(C[C@H]2C[C@@H](NC(=O)c3ccc4c(c3)OCO4)[C@H](O)[C@@H]2O)nn1 returned KDM5B inhibitor inactive.
CCC(NC(=O)CN(C)Cc1ccc(C)o1)c1ccc(C)cc1 (stereo not given) was read as KDM5B inhibitor inactive.
